In PubChem BioAssay AID1220 (Sanford-Burnham Center for Chemical Genomics, 2008):
The campaign covered roughly 190,000 compounds. About 1,300 (0.68%) were called active. Cut-off read from the data, not from the text of the source: active = inhibition above about 50%; inactive = the rest. For the sample, actives were picked, then their nearest neighbours and some compounds at random.

These compounds were tested against Mannose-6-phosphate isomerase (Homo sapiens) (UniProt P34949) (assay: human PMI inhibitors, high substrate, primary screen, biochemical, fluorescence intensity, high mannose 6-phosphate (AID 1220)). Conditions: recombinant PMI enzyme, coupled fluorescence intensity; at 20 µM; active compounds read high.
Chain of Mannose-6-phosphate isomerase (Homo sapiens) (P34949 whole entry, looked up): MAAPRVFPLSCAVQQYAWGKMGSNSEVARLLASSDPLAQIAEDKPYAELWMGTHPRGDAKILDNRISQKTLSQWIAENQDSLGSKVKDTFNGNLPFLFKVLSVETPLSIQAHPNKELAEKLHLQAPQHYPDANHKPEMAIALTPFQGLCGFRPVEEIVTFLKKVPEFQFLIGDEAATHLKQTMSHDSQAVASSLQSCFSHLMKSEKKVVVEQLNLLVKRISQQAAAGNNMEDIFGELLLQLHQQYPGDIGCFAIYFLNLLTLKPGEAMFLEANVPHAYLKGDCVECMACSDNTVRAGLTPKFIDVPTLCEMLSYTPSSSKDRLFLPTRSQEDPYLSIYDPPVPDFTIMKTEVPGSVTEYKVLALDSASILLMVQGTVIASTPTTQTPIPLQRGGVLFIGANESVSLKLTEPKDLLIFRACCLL

Row | Compound | inhibition
1 | CCOC(=O)c1ccc2c(c1)N(CC(=O)N1CCCCC1)C(=O)C(C)(C)O2 | 5.7% (inactive)
2 | CCCC(=O)NC1=C(C#N)C2(CCCCC2)Cc2ccccc21 | -7.8% (inactive)
3 | CCCn1c(SCC(=O)C(C)(C)C)nc2ccccc21 | -8.2% (inactive)
4 | O=C(N/N=C/c1ccc2c(c1)OCO2)c1sc2cccc(Cl)c2c1Cl | 12.6% (inactive)
5 | COc1ccc(-n2c(CSc3nc(C)cc(C)n3)nnc2SCC(=O)Nc2nccs2)cc1 | 1.3% (inactive)
6 | CCOc1cccc(OCCOc2ccc(C(=O)c3ccccc3)cc2)c1 | 10.2% (inactive)
7 | Cc1nnc(NC(=O)CSc2nccn2C)s1 | -2.9% (inactive)
8 | O=C(CCNS(=O)(=O)c1cccs1)NC1CCN(Cc2ccccc2)CC1 | 6.1% (inactive)
9 | Cc1nn(C)c(Oc2ccc(Cl)cc2)c1C(=O)Nc1ccc(F)cc1F | 1.9% (inactive)
10 | O=C(COc1ccc(Cl)cc1)N1CCN(c2ccc([N+](=O)[O-])c(N3CCCCC3)c2)CC1 | 12.2% (inactive)
11 | Nc1nc(SCC(=O)Nc2cc(S(=O)(=O)N3CCOCC3)ccc2Cl)n[nH]1 | -10.9% (inactive)
12 | O/C(=C\c1ccc2ccccc2n1)c1ccc(O)cc1O | -10.3% (inactive)
13 | Nc1cc2c(cc1O)CCCC2 | 54.3% (active)
14 | Cc1cccc(OCCOc2ccccc2C=C(C#N)C#N)c1 | 11% (inactive)
15 | CCN=c1scc(C)n1/N=C/c1ccsc1 | 2.6% (inactive)
16 | Cc1cc(C)c(S(=O)(=O)Nc2cccc(S(=O)(=O)NC3=NCCC3)c2)c(C)c1 | -4.4% (inactive)
17 | Cc1ccc(NS(=O)(=O)c2ccc(Br)cc2)nc1 | 0.3% (inactive)
18 | CCSc1nc2ccc(OC)cc2cc1C#N | 14.3% (inactive)
19 | Nc1ccc2nc(C(F)(F)F)[nH]c2c1 | 37% (inactive)
20 | Cc1ccc(S(=O)(=O)Cc2ccc(C(=O)N3CCc4ccccc4C3)o2)cc1 | -0.7% (inactive)
21 | O=C(c1cccc(F)c1)N1CCN(c2cc(N3CCCCC3)c(F)cc2[N+](=O)[O-])CC1 | 15.2% (inactive)
22 | COc1cc(C2C(C(C)=O)=C(O)C(=O)N2CCc2c[nH]c3ccccc23)ccc1O (stereo not given) | 21.6% (inactive)
23 | CN(C)N1C(N)=C(C#N)C(c2cccnc2)C2=C1CC(C)(C)CC2=O (stereo not given) | 8.6% (inactive)
24 | CC(C)Cn1c(N2CCN(CC(=O)Nc3ccc(Cl)cc3)CC2)nc2ccccc21 | 13.8% (inactive)

Row | Compound | inhibition
25 | COc1cccc(CN2CCN(C(=O)Nc3ccc([N+](=O)[O-])cc3)CC2)c1 | 10.7% (inactive)
26 | Cn1nc(-c2ccc(Cl)cc2)nc2c(=O)n(C)c(=O)nc1-2 | 10.6% (inactive)
27 | O=c1cc(O)c2sc(Nc3ccc(F)c(Cl)c3)nc2[nH]1 | 57.5% (active)
28 | C=CCc1cccc(/C=N/c2ncccc2O)c1O | 34.3% (inactive)
29 | CCOc1c(OC(C)=O)ccc(/C=C/c2ccc3cccc(OC)c3n2)c1[N+](=O)[O-] | 11.3% (inactive)
30 | CCOC(=O)c1c(-c2ccsc2)csc1N | 59.8% (active)
31 | Cc1ccccc1N=Cc1cc2c(cc1O)OC(N)=C(C#N)C2c1ccccc1 (stereo not given) | 55% (active)
32 | COc1ccc(C(=O)OC2CCN(c3ncc(C(F)(F)F)cc3Cl)CC2)cc1 | 54.2% (active)
33 | CCCCC(CC)Cn1c2nc3ccccc3nc2c2c(=N)oc(C)nc21 (stereo not given) | -4.2% (inactive)
34 | COc1ccc2nc(S(=O)Cc3ncc(C)c(OC)c3C)[nH]c2c1 (stereo not given) | 50% (active)
35 | CCCCNC(=O)CSc1nc2ccccc2c(=O)n1C1CCCC1 | 0.1% (inactive)
36 | COc1ccccc1/C=C/C1=NC(=C\N(C)C)/C(=O)O1 | 56.8% (active)
37 | CCN(CCn1cccn1)C(=O)CCc1nnc(-c2ccc3c(c2)OCO3)o1 | 5.8% (inactive)
38 | COc1ccc(S(=O)(=O)Nc2cc3c(C(C)=O)c(C)oc3c3ccccc23)cc1 | -0.8% (inactive)
39 | COc1ccc(/C=C/C(=O)c2ccoc2)cc1 | 3.7% (inactive)
40 | COc1ccc(OCC(=O)Nc2ccc3c(c2)nc2n3CCSC2)cc1 | 7.8% (inactive)
41 | CC(=O)N1c2ccccc2C2(O)N=C(C)SC12 (stereo not given) | 52.8% (active)
42 | COc1ccc(C2CC(c3ccc(OC)cc3)n3nc(N)nc3N2)cc1 (stereo not given) | 10.5% (inactive)
43 | Cc1ccc(Nc2nc(-c3c(C)nc4ccccn34)cs2)cc1 | 57.1% (active)
44 | Cc1c(Nc2cc(N3CCCCCC3)c3nonc3c2[N+](=O)[O-])c(=O)n(-c2ccccc2)n1C | 51.5% (active)
45 | N#Cc1c(N)n(CCNC(=O)c2ccccc2)c2nc3ccccc3nc12 | 24.7% (inactive)
46 | Cc1c(Br)c(=O)oc2c(Br)c(O)c(O)cc12 | -33.8% (inactive)
47 | O=C(CCc1ccc(S(=O)(=O)N2CCOCC2)cc1)N/N=C/c1cccc(O)c1 | -6.2% (inactive)
48 | N#Cc1c(Nc2cccc(F)c2)sc2c(O)cc(=O)[nH]c12 | 55.8% (active)

Row | Compound | inhibition
49 | COc1ccc(NC(=O)COC(=O)[C@@H]2CCCN2S(=O)(=O)c2ccccc2F)c(OC)c1 | -1.3% (inactive)
50 | CCCCNc1nc(CC)c2c(c1C#N)CCCC2 | -5.9% (inactive)
51 | c1ccc2c(CCNc3ncnc4nc[nH]c34)cccc2c1 | 10% (inactive)
52 | CCOC(=O)Cc1csc(NC(=O)CSc2nnc(Cc3csc(N)n3)n2C)n1 | 14.4% (inactive)
53 | COc1cc(/C=C2\CC/C(=C\c3cc(OC)c(OC)c(OC)c3)C2=O)cc(OC)c1OC | 11.2% (inactive)
54 | CCOc1cc(N2CCOCC2)c(OCC)cc1NC1=NCCCCC1 | 50.1% (active)
55 | COCCn1c(N)c(C(=O)Nc2sc3c(c2C(=O)OC)CCCC3)c2nc3ccccc3nc21 | 11.1% (inactive)
56 | NC(=O)NNC1=Nc2cccc3cccc1c23 | 8.5% (inactive)
57 | CCOc1cc(C2CC(=O)N3CN(C4CCCCC4)CSC3=C2C#N)ccc1O (stereo not given) | 49% (inactive)
58 | Cc1cccc(/C=N\Nc2nnc(-c3ccccc3)c(=O)[nH]2)c1 | 7.5% (inactive)
59 | Cc1ccc2[nH]c(=O)c(-c3nc4c(C)cccn4c3NCc3ccco3)cc2c1 | 55.2% (active)
60 | COC(=O)c1ccc(NC(=O)C2CCCN2S(=O)(=O)c2ccc(C)cc2)cc1 (stereo not given) | 2.7% (inactive)
61 | Cc1ccc(N=Cc2ccc(N(C)C)cc2)cc1 | 9.3% (inactive)
62 | Cc1nnc(Sc2cc(NCCCO)c([N+](=O)[O-])c3nonc23)s1 | 39.9% (inactive)
63 | C=CCn1c(C(C)NC(=O)c2ccccc2C)n[nH]c1=S (stereo not given) | 2.2% (inactive)
64 | CC(=O)Nc1ccc(/C=C(\C#N)C(=O)NC2CCCCC2)cc1 | 4.7% (inactive)
65 | CNC(=O)C(=O)NCCCN1CCOCC1 | -4.4% (inactive)
66 | COc1ccc(NC(=O)C(c2cc3c(cc2[N+](=O)[O-])OCO3)N(C)Cc2ccccc2)cc1 (stereo not given) | 54.8% (active)
67 | COc1ccc(N2CCN(c3nc4ccc(C)cn4c(=O)c3C=O)CC2)cc1 | 56.9% (active)
68 | COc1cc(C2C(C#N)=C(C)NC(C)=C2C#N)cc(OC)c1OC | 2% (inactive)
69 | CCn1c(/C=N/c2nc3ccccc3n2C)nc2ccccc21 | 33.8% (inactive)
70 | COc1ccc2c(C)cc(=O)[nH]c2c1 | -3% (inactive)
71 | COC(=O)c1ccc(OC(=O)c2ccco2)cc1 | -6.2% (inactive)
72 | CCN(CC)c1cc(NCCO)c([N+](=O)[O-])c2nonc12 | 57.4% (active)

Row | Compound | inhibition
73 | Oc1ccc(-c2cn3c(n2)SCC3)cc1 | -10.9% (inactive)
74 | CCC(=O)c1ccc(N2CCN(C(=O)c3ccc(Br)cc3)CC2)c(F)c1 | 9.1% (inactive)
75 | O=c1[nH]c2ccccc2n2cnnc12 | -5.9% (inactive)
76 | COc1cc2nc3c4ccccc4n(CC#N)c3nc2cc1OC | -0.4% (inactive)
77 | COc1cc(NC(=O)CSc2c3c(nc4ccccc24)CCC3)cc(OC)c1OC | -3.7% (inactive)
78 | CCOc1cc(NC(=S)NC)c(OCC)cc1NC(=O)c1ccco1 | 49.7% (inactive)
79 | CCOC(=O)c1ccc(NC(=S)N(CCN2CCCCCC2)Cc2cccs2)cc1 | 2.9% (inactive)
80 | Cc1ccc2cccc(OCC(=O)N3CC(C)CC(C)C3)c2n1 (stereo not given) | 26.7% (inactive)
81 | Cc1ccsc1C=Nc1ccc(O)cc1 | 45.3% (inactive)
82 | Cc1c(O)ccc(NS(=O)(=O)c2ccccc2)c1C | 5% (inactive)
83 | Cc1cccc(C(=O)NC(NCCc2ccccc2)C(Cl)(Cl)Cl)c1 (stereo not given) | 1.5% (inactive)
84 | O=C(N=Nc1c(O)[nH]c2ccccc12)c1cc(NS(=O)(=O)c2cccs2)cc(NS(=O)(=O)c2cccs2)c1 | -0.7% (inactive)
85 | N#CC(C#N)=C1C=C2C=C(N3CCOCC3)CCC2CC1 (stereo not given) | 55.3% (active)
86 | CCOC(=O)N1CCC(NS(=O)(=O)c2ccc3c(c2)oc(=O)n3C)CC1 | 12.9% (inactive)
87 | O=C(/C=C/c1cccs1)NC1CC1 | -8.9% (inactive)
88 | Cc1sc(NC(=O)CCCC(=O)O)c(C(N)=O)c1-c1ccccc1 | -5.5% (inactive)
89 | C#CCNC(=O)C1=C[C@H](c2csc3ccccc23)C[C@H](OCCCCO)O1 | 30.3% (inactive)
90 | Cc1cc(C)n(-c2cc(N3CCOCC3)nc(-c3ccccc3)n2)n1 | 8.9% (inactive)
91 | CCc1ccc2c(c1)c1nc(C)sc1n2CC(=O)OC | 5.8% (inactive)
92 | CC12CC(NC(=O)N1c1cccc(C(=O)N3CCN(c4ccccn4)CC3)c1)c1ccccc1O2 (stereo not given) | -3.4% (inactive)
93 | CCNc1ccc(C(=O)OCC)cc1NC(=O)c1cccc(S(=O)(=O)N2CCOCC2)c1 | 8.8% (inactive)
94 | CC1(C)CC(=O)C2=C(C1)NC(=O)CC2c1ccc(F)cc1 (stereo not given) | -3.1% (inactive)
95 | COC(=O)c1ccccc1NC(=O)N[C@@H](C)C(=O)OC | -13.4% (inactive)
